# Laboratory results from PMC4336329 (PLoS ONE, 2015).
# Screen size: about 310,000 compounds; about 2,200 (0.71%) showed an effect of 50% or more. Effects have a minus sign here. The list comes from a sample in which strong results are over-represented; it also holds similar structures and randomly drawn compounds.
# Target: human ether-à-go-go-related gene (hERG) potassium channel (human, UniProt Q12809)
# Assay: primary screen, population patch clamp on CHO cells stably expressing hERG; higher = less effect of the substance
# Chain of human ether-à-go-go-related gene (hERG) potassium channel (Q12809 whole entry, looked up): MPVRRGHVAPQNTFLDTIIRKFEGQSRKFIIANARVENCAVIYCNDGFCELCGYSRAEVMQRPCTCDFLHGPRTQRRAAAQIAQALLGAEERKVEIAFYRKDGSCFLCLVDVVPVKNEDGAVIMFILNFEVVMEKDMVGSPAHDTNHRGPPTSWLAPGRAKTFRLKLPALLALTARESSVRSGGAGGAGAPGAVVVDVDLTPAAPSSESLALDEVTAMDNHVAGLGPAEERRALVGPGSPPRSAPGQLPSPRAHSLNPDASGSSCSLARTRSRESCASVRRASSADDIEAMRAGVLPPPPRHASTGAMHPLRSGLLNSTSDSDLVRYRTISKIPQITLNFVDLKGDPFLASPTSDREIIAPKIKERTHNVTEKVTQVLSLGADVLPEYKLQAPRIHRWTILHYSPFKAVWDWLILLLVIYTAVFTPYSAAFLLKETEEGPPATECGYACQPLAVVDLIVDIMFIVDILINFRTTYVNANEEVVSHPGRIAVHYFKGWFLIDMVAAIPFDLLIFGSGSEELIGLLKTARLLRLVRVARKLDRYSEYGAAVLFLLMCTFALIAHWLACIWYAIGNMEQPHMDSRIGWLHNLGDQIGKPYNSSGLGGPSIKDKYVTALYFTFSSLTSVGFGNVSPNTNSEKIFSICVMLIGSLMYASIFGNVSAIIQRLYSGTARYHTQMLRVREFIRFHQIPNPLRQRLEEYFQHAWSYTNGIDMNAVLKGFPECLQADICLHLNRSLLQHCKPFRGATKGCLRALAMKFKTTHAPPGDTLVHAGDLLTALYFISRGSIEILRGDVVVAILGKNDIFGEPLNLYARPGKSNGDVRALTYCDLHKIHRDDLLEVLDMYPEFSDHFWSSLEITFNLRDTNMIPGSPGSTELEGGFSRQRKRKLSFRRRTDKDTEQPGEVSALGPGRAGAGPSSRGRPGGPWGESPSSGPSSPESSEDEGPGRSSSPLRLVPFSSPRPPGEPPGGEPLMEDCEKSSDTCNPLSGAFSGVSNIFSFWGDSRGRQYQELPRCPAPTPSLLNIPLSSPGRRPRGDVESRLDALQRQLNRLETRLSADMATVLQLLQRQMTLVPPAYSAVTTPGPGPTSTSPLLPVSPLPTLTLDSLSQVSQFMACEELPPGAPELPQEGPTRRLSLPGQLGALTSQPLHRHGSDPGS
row,SMILES,"hERG current change (%, negative = inhibition) at 1uM [%]"
1,CCOc1ccc(-n2c(SCC(N)=O)nnc2-c2cccnc2)cc1,-3.26
2,CCN1CCN(CCC(=O)Nc2cccc(C)c2)CC1.Cl,9.56
3,COCCN(C(=O)c1csnn1)C(C(=O)NC1CCCC1)c1ccccc1F (stereo not drawn),12.6
4,CC(=O)Nc1ccc(S(=O)(=O)N2CCN(c3cc(C)nc4ccccc34)CC2)cc1,-71.6
5,CCn1c(Cn2nnc(-c3ccccc3)n2)nnc1SCC(=O)Nc1ccc(C(C)=O)cc1,5.63
6,CCC1CCC(N2CCN(c3ccc(F)cc3)CC2)CC1 (stereo not drawn),-2.92
7,COc1ccc(C(=O)C2CCCN(Cc3ccsc3)C2)cc1OC (stereo not drawn),-38.5
8,Nc1ccc(OCCc2ccccc2)cc1,11.5
9,CCN(CC(=O)Nc1ccccc1C(F)(F)F)C(=O)CCS(=O)(=O)c1ccc(Cl)cc1,9.68
10,COc1ccc(O)c(CN2CCC(n3nccc3NC(=O)c3ccccc3Cl)CC2)c1,-15.4
11,O=C(c1ccco1)N1CCN(CCOc2ccccc2)CC1,10.3
12,Cc1ccc2nc(C)c3c(c2c1)N(c1ccc(F)cc1)CC3,-94.5
13,CCOC(=O)N1CCN(C(=O)c2oc3ccc(S(=O)(=O)N4CC(C)CC(C)C4)cc3c2C)CC1 (stereo not drawn),0.354
14,CCOC(=O)N1CCC(N2C(=O)c3ccccc3C2Nc2ccccc2C)CC1 (stereo not drawn),-8.54
15,CN1CCN(C(=O)/C(=C\c2cccs2)NC(=O)c2ccco2)CC1,-65.2
16,Cl.OCCNc1nc(N2CCCCC2)nc2ccccc12,-18.4
17,CCc1ccc2[nH]c(=O)c(CN(CCN(CC)CC)C(=O)Nc3ccccc3OC)cc2c1,-50.7
18,COc1cccc(CC2(CO)CCCN(Cc3ccc(-c4ccco4)cc3)C2)c1 (stereo not drawn),9.67
19,CCCCCCN1C=CC=C/C1=C\C=C(C#N)C#N,-69.9

row,SMILES,"hERG current change (%, negative = inhibition) at 1uM [%]"
1,Cn1c(CCN2CCCC2)nc2cc(NS(=O)(=O)c3ccc(Cl)cc3)ccc21,-62
2,Cc1nn(CC(=O)Nc2c(C)n(C)n(-c3ccccc3)c2=O)c(C)c1[N+](=O)[O-],8.99
3,OCCC1CN(Cc2nc(-c3ccc(F)cc3)cs2)CCN1CCc1ccccc1 (stereo not drawn),-69.3
4,C#Cc1ccc(CN2CCN(CCCc3ccccc3)C(CCO)C2)cc1 (stereo not drawn),-14.1
5,CCOC(=O)C1(Cc2ccccc2)CCN(Cc2cccn2-c2cccnc2)CC1,1.67
6,O=C(Cc1ccccc1)N1CCN(C2CCCCCC2)CC1.O=C(O)C(=O)O,4.29
7,CC(C)(C)NC(=O)c1ccc2nsnc2c1,6.08
8,C/C(CC(=O)Nc1cccc(Cl)c1Cl)=N\NC(=O)c1ccccc1C,8.35
9,O=C(c1cc([N+](=O)[O-])ccc1N1CCCCC1)N1CCc2ccccc21,8.63
10,O=C(CN1CCN(Cc2ccccc2)CC1)Nc1nc2ccccc2s1,-24.1
11,O=C(CCN1CCN(c2ccc(F)cc2)CC1)Nc1ccccc1F,-9.21
12,CCCN1C(=O)C2(C(C(=O)c3ccc(C)o3)=C(O)C(=O)N2CCCOC)c2ccccc21 (stereo not drawn),7.99
13,COc1ccc(NS(=O)(=O)NC(=O)c2c[nH]c3ccccc23)cc1,9.58
14,COCCC(=O)N1CCC(Oc2ccc(C(=O)N(C)CCCC3CCCC3)cc2)CC1,-1.26
15,COc1ccc(-c2csc(NC(=O)CCNC(=O)c3ccco3)n2)cc1OC,-3.11
16,COc1ccc(NC(=O)CN2CCN(CC(=O)Nc3ccc4c(c3)OCO4)CC2)cc1,-85.9
17,COc1ccc(S(=O)(=O)N2CCCC(N(C)CCc3ccccc3)C2)cc1OC (stereo not drawn),-26.5
18,Cc1ccccc1Nc1nc(-c2sc(NC(=O)c3ccccc3)nc2C)cs1,7.9
19,CCOC(=O)c1ccc(CNCc2ccc(C)cc2)cc1,-1.83

row,SMILES,"hERG current change (%, negative = inhibition) at 1uM [%]"
1,CCOC(=O)C1(CCc2ccccc2)CCN(CC(O)CO)CC1 (stereo not drawn),1.26
2,O=C(CN1CCc2ccccc2C1)Nc1ccccc1C(=O)NC1CC1,3.95
3,COc1ccc2c(c1)[nH]c1c(=O)n(CC3CCCO3)cnc12 (stereo not drawn),14.6
4,C=CCOc1ccccc1CN1CCSCC1,-1.02
5,CCOC(=O)/C(C#N)=C1/C=CN(c2ccccc2)C=N1,7.43
6,O=C(NNc1c(Cl)cccc1Cl)C1CCC1,13.3
7,CC(C)Oc1cccc(C(=O)C2CCCN(Cc3cccn3-c3cccnc3)C2)c1 (stereo not drawn),12.4
8,Cc1cc(C)cc(NC(=O)C(c2ccccc2)N2CCCC2)c1 (stereo not drawn),12.6
9,CC(C)CCNC(=O)C1c2ccccc2Oc2ccccc21,-12.1
10,Cc1ccc(C)c(/C=C(\C(=O)O)c2ccc(S(=O)(=O)N3CCCCC3)s2)c1,6.97
11,O=C(N/C(=C/c1cccs1)C(=O)N1CCCC1)c1ccccc1,14.4
12,CCCCN1C2CCCC1CC(NC(=O)c1cccc(Cl)c1)C2 (stereo not drawn),-63
13,COc1ccc(C(=O)N2CCN(CCNC(=O)C(=O)Nc3ccc(Br)cc3)CC2)cc1,-25.2
14,Cc1ccc2cc(CN(CC3CCCO3)C(=S)Nc3ccccc3)c(=O)[nH]c2c1C (stereo not drawn),13.3
15,N[C@@H]1CONC1=O,18.7
16,COc1ccccc1C(=O)Nc1ccnn1C1CCN(C)CC1,4.47
17,Cc1cc(C)c([C@@H]2C[C@H]3CN(C4CCCC4)C(=O)[C@]34CCCN24)c(-n2cccn2)c1,-71.7
18,CCOc1ccc(CN2CCN(Cc3ccsc3)C(CCO)C2)cc1CO (stereo not drawn),-17.3
19,Cl.Oc1ccc2c3c1O[C@H]1c4[nH]c5ccccc5c4C[C@@]4(O)[C@@H](C2)N(CC2CC2)CC[C@]314,-29.7
